Measurements: the supplement of paper PMC3334620
Whole data set: some 33,000 sequences, median “E-score (-0.5 to 0.5)” near -0.036, cut for the highest 2% near 0.37. The sample holds the highest values, similar sequences and a random draw of the others, so the mix is not that of the screen.

Each sequence was assayed against T1, Yer064c (UniProt P40041) (assay: PBM E-score (8-mer binding enrichment) (E-score (-0.5 to 0.5)); higher = stronger / more preferred TF binding). Settings: protein concentration: 200 nM; construct: GST-full length.
T1 sequence: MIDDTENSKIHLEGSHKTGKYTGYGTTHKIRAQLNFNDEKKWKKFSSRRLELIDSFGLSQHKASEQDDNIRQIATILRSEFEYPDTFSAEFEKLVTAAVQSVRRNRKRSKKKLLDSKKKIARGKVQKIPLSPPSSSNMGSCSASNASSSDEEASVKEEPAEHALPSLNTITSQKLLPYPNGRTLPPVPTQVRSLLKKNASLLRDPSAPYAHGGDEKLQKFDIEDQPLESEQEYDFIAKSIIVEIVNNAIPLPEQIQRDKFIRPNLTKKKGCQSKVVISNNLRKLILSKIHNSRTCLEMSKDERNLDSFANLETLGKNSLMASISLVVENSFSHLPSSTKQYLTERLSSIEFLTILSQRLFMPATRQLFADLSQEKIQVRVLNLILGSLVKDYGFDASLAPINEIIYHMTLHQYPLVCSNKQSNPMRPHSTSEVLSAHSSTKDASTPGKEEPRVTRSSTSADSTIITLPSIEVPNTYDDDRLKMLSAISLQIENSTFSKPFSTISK
Method: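 Universal 'all 10-mer' protein binding microarrays (Agilent AMADID 015681) probed with GST-tagged S. cerevisiae TFs (full-length or DBD) made by in vitro transcription/translation (PURExpress), about 100-200 nM. Bound TF was detected with fluorescent anti-GST. Each ungapped 8-mer (which stands for itself and its reverse complement) is scored by the PBM enrichment score (E-score), a modified Wilcoxon-Mann-Whitney statistic from -0.5 to +0.5, computed with the Universal PBM Analysis Suite. Scale: above 0.35 generally sequence-specific binding.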

Row | Sequence | PBM E-score
1 | AGCAGTCA | 0.412
2 | GCGTCACA | -0.13
3 | CTGGCGCC | -0.331
4 | CTGTAAGC | -0.0285
5 | CAGTGGTC | 0.0376
6 | GAATAGCC | -0.0409
7 | ACGCCGCT | -0.119
8 | CCAGAGTC | 0.38
9 | CGTCAGCC | -0.135
10 | GCAAAGCC | -0.263
11 | CATTAATC | 0.271
12 | CGTCACTC | -0.0803
13 | TGTCGTAA | -0.0131
14 | ATCAATCG | 0.193
15 | CGTAATTA | -0.00543
16 | AAGATTCG | 0.205
17 | AGGTGCAC | -0.143
18 | GTTGACTA | 0.457
19 | CTGTAGTC | 0.416
20 | TCGTCAGA | -0.15
21 | GAGACCAA | -0.0383
22 | TATTTGCA | 0.0422
23 | AAGAGTGG | -0.242
24 | ACTCTTCG | 0.213
25 | AACTCCCA | -0.184

Row | Sequence | PBM E-score
26 | AATGACCG | -0.203
27 | AGTAGCTG | 0.0121
28 | ACACACGG | 0.0742
29 | ATTTAATC | 0.366
30 | CCGTCTCA | 0.0264
31 | AAGTCCCT | -0.127
32 | ATGATTCG | 0.437
33 | AAGACTTG | 0.165
34 | ATCGGAGC | -0.0582
35 | GACGAGTA | 0.178
36 | AGATCTAA | -0.0235
37 | CATGATTC | 0.457
38 | CGGTTCAG | -0.212
39 | CTTGATTA | 0.303
40 | GAGCAATC | 0.146
41 | GGCCGGGA | -0.134
42 | CAGATGAC | 0.215
43 | AATCATAG | 0.433
44 | CAAGCCGG | -0.108
45 | AGTCGCCC | 0.403
46 | ATCAGAAC | 0.127
47 | CGAAGGAC | 0.079
48 | CGGTCAAG | -0.055
49 | AACACCAT | -0.0344
50 | GAGACTAA | 0.413

Row | Sequence | PBM E-score
51 | ACTCATAC | 0.393
52 | CTAAGTCC | 0.148
53 | GTTAGTTA | 0.165
54 | CTTGAGTC | 0.466
55 | AAATAGTT | -0.0372
56 | CCTCTGAA | -0.0251
57 | ACGCATAC | -0.135
58 | AAGAATAG | 0.0215
59 | ATTGACTG | 0.275
60 | GACTCATC | 0.478
61 | ATGTAACG | -0.038
62 | CTTTAGTA | 0.14
63 | CCTTGGAA | -0.185
64 | ATAGTCGC | 0.389
65 | CGTCGTCA | -0.142
66 | CCTGGGAC | -0.363
67 | GGTCATTA | -0.0121
68 | AAGGTAGA | -0.209
69 | AACTGACT | 0.404
70 | ACTTGACT | 0.412
71 | ACCAAGAG | -0.00272
72 | ATTCACGC | 0.132
73 | GGCCTGAC | 0.109
74 | ATTCATAG | 0.166
75 | CCCAGTCA | 0.316

Row | Sequence | PBM E-score
76 | TATAATGA | 0.256
77 | AGCGCATC | -0.0879
78 | GTATTGTA | -0.0603
79 | GAATCAGA | 0.402
80 | ACGAGTCA | 0.48
81 | CCTGAGGA | 0.00765
82 | AGGCACAT | -0.117
83 | CGTCGCTA | -0.0862
84 | GTGTGCGA | 0.0296
85 | ATTACTCA | 0.329
86 | CGAAGTCG | 0.286
87 | AATAGGCT | -0.0339
88 | AGTCCTAA | 0.366
89 | CATGAGAC | 0.322
90 | GTCACAAC | 0.213
91 | AGTCAGTA | 0.42
92 | GATTATGC | 0.112
93 | TGACTCAA | 0.492
94 | AGGATTAA | 0.253
95 | ATCATCGA | 0.31
96 | AGCTGTCG | -0.196
97 | TAGAAAGA | 0.113
98 | TGCGTAAA | 0.026
99 | GGCACCCC | -0.215
100 | TGTCCTAA | -0.0793

Row | Sequence | PBM E-score
101 | GGTCGTCA | 0.00372
102 | ACGACGCC | -0.211
103 | AACGAGTA | 0.171
104 | AATAAGAC | 0.175
105 | CCTCCCCC | -0.224
106 | GGACTCGA | 0.118
107 | AATGTGTA | 0.222
108 | GGGAGCCA | -0.00881
109 | ACATGACA | 0.155
110 | TATAGTAA | 0.0693
111 | GGAGTCTA | 0.172
112 | AGTTCATG | 0.215
113 | CGACTAAC | 0.43
114 | GCGATAAC | -0.135
115 | GTGCGGCA | -0.143
116 | ATGATTTG | 0.299
117 | CCTGATTC | 0.399
118 | AGTCGTAT | 0.379
119 | ACTGCGTA | 0.0638
120 | ACCTGAAA | -0.0522
121 | AATCATAT | 0.428
122 | CAAAAGAG | 0.0455
123 | CGTCAGAG | -0.136
124 | GGGACGCA | -0.165
125 | CCGTATGC | -0.167

Row | Sequence | PBM E-score
126 | TTCAGCAA | -0.00768
127 | AGGTGACT | 0.484
128 | CCTGAGGC | -0.16
129 | ATCATACA | 0.236
130 | ACGGGCTA | -0.288
131 | ACTCAGCG | 0.269
132 | ATTGACTA | 0.428
133 | AGTGATTC | 0.405
134 | ACTAATCT | 0.273
135 | CGACTATA | 0.374
136 | CAGTGAAA | 0.0766
137 | AGGCCTCG | -0.184
138 | CAGTCGGC | 0.122
139 | GACTGGGC | 0.0848
140 | AGCGACCA | -0.173
141 | CCGACTCC | 0.339
142 | ACTCTCAA | 0.257
143 | GCGACTCC | 0.39
144 | GAGGACAA | -0.195
145 | CGACTCCG | 0.332
146 | CGACTCTA | 0.343
147 | AGGACTCC | 0.335
148 | AAGGACTA | 0.375
149 | GAAAGTCC | -0.215
150 | TAGGCGAA | -0.0147

Row | Sequence | PBM E-score
151 | ACCTGACC | -0.13
152 | GGTCATCA | 0.228
153 | AAGGTACG | -0.094
154 | CGGCTGCA | -0.189
155 | AAGCCAGC | -0.181
156 | AAGAGTCA | 0.489
157 | GCCGTCGA | -0.0942
158 | ACGGTATG | -0.0999
159 | TACTCGCA | 0.211
160 | CAACTAAC | 0.132
161 | AAGTCGGT | 0.0145
162 | ACCAGTCA | 0.369
163 | CAGGGGGC | -0.337
164 | CGGGCTCC | -0.307
165 | CACTAATC | 0.191
166 | CACTACGA | 0.0996
167 | AAGACTCT | 0.425
168 | GAATCAAC | 0.358
169 | CCCGCGAA | 0.0838
170 | AGCTGACG | -0.134
171 | AACTATCA | 0.104
172 | AGATAGTA | 0.177
